From PubChem BioAssay (NCI) come the findings set out here.

Common to all, as to assay: NCI-60 one-dose screen, 48 h (100 = growth as untreated, 0 = no growth, -100 = all killed)
One test deals with 786-0 renal. The following applies: 10 µM unless noted.
In a further test the test system is DU-145 prostate. The note with it: 10 µM unless noted.
The test system of another test is MDA-MB-231 breast. The note with it: 10 µM unless noted.
Another test relates to SF-268 CNS. The note with it: 10 µM unless noted.
A further test concerns SF-539 CNS. The following applies: 10 µM unless noted.
A further test deals with HCT-15 colon. The following applies: 10 µM.
Another test relates to SNB-19 CNS. The following applies: 10 µM unless noted.
In another test the test system is UACC-62 melanoma. The following applies: 10 µM unless noted.
The test system of another test is SN12C renal. The note with it: 10 µM unless noted.
The next test has as its system ACHN renal. The note with it: 10 µM unless noted.
For the next test, the system named is MOLT-4 leukemia. The note with it: 10 µM.
The test system of another test is OVCAR-8 ovarian. The note with it: 10 µM unless noted.
Another test deals with SK-OV-3 ovarian. The note with it: 10 µM unless noted.
For another test, the system named is NCI/ADR-RES ovarian. The following applies: 10 µM unless noted.
In the next test the test system is T-47D breast. The following applies: 10 µM unless noted.
For another test, the system named is MDA-MB-435 melanoma. The note with it: 10 µM unless noted.
For the next test, the system named is SW-620 colon. The note with it: 10 µM unless noted.
Another test relates to HCT-116 colon. The note with it: 10 µM unless noted.
The subject of another test is KM12 colon. The following applies: 10 µM unless noted.
A further test concerns M14 melanoma. The following applies: 10 µM unless noted.

Each structure is given as a SMILES string. About 83,000 compounds went through this panel and 20% of them were active in at least one assay; those are over-represented in the sample as a whole.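 Results are percent growth after 48 hours of single-concentration exposure. 100 means growth as in untreated cells, lower positive values show inhibition; negative values down to -100 show cell death.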 A number with no mark means an inactive call. Active and inactive are the calls of the source. How the source made its calls: active means growth percent below 10; inactive means the rest.

With `CCCCn1cc(C(=O)/C(C#N)=C/c2cc3ccccc3nc2Cl)c2cc(OC)ccc21`, the growth in the test with 786-0 renal was 97%; in the test with DU-145 prostate, 104%; in the test with MDA-MB-231 breast, 87.8%; in the test on SF-268 CNS it was 83.1%; in the test with SF-539 CNS it was 89%; with HCT-15 colon, 94.3%. For the same compound, the growth in the test with SNB-19 CNS is 90.3%; in the test with UACC-62 melanoma, 81.4%; in the test on SN12C renal, 79.2%; with ACHN renal it was 79%; in the test on MOLT-4 leukemia, 67.8%; in the test with OVCAR-8 ovarian, 75.1%. Also, the growth with SK-OV-3 ovarian was 94.5%; in the test on NCI/ADR-RES ovarian, 91.7%; in the test with T-47D breast it was 80.4%; with MDA-MB-435 melanoma, 101%; in the test on SW-620 colon, 44.7%; in the test on HCT-116 colon, 23.6%. Further, in the test on KM12 colon, the growth was 94.5%.
With `C[CH2][Pb]([CH2]C)([CH2]C)[O]C(=O)COc1ccccc1`, the growth with 786-0 renal was -22% (active); in the test with DU-145 prostate, -6.43% (active); in the test with MDA-MB-231 breast, 20.1%; in the test with SF-268 CNS, -10.1% (active); in the test on SF-539 CNS it was -21.8% (active); with M14 melanoma it was 14.6%. Moreover, the growth in the test with HCT-15 colon is 12.4%; with UACC-62 melanoma, 25.3%; in the test on SN12C renal, 8.52% (active); with ACHN renal, 11.5%; in the test with MOLT-4 leukemia it was -27.2% (active); in the test on OVCAR-8 ovarian, 9.05% (active). In addition, the growth in the test on SK-OV-3 ovarian is 4.72% (active); in the test on NCI/ADR-RES ovarian it was 2.79% (active); with T-47D breast, 17.2%; in the test with MDA-MB-435 melanoma, -31.9% (active); in the test on SW-620 colon it was 6.03% (active); in the test on HCT-116 colon, 4.13% (active). For the same compound, the growth in the test with KM12 colon is 1.59% (active).
In the case of `CC1(C)N=C(N)N=C(N)N1c1ccc(OCCCCNC(=O)c2ccc(S(=O)(=O)F)cc2)c(Cl)c1`, the growth is 40.9% in the test with 786-0 renal; 55% in the test on DU-145 prostate; 105% with MDA-MB-231 breast; 40.7% with SF-268 CNS; 64.9% with SF-539 CNS; 70.1% with M14 melanoma. The growth in the test on HCT-15 colon was 94.9%; in the test on SNB-19 CNS, 103%; with UACC-62 melanoma, 44.1%; in the test on SN12C renal it was 44.7%; in the test on ACHN renal it was 96.9%; in the test with MOLT-4 leukemia, 57.9%. Further, the growth with OVCAR-8 ovarian is 32.7%; in the test on SK-OV-3 ovarian, 101%; with NCI/ADR-RES ovarian, 109%; with T-47D breast it was 104%; in the test on MDA-MB-435 melanoma it was 30.6%; in the test with SW-620 colon, 35.1%. The growth is 25.6% in the test with HCT-116 colon and 66.5% in the test on KM12 colon.
Take `O=S(=O)(Cl)c1ccccc1` (tested in a mixture with another compound): the growth was 102% in the test with 786-0 renal; 109% in the test with DU-145 prostate; 117% in the test on MDA-MB-231 breast; 104% in the test on SF-268 CNS; 102% in the test with SF-539 CNS; 102% with M14 melanoma. The growth is 101% in the test with HCT-15 colon; 100% in the test with SNB-19 CNS; 106% in the test on UACC-62 melanoma; 102% with SN12C renal; 93.9% in the test on ACHN renal; 93% in the test on MOLT-4 leukemia. For the same compound, the growth in the test on OVCAR-8 ovarian was 108%; in the test on SK-OV-3 ovarian, 102%; in the test with NCI/ADR-RES ovarian it was 110%; in the test on T-47D breast it was 97.7%; in the test on MDA-MB-435 melanoma it was 115%; in the test on SW-620 colon it was 96.9%. Besides, the growth with HCT-116 colon was 99.4%; in the test with KM12 colon it was 108%.
For `Cc1ccc(C(=O)C2CN(C)CCC2(O)c2ccc(C)cc2)cc1` (stereo not given), the growth with 786-0 renal was 113%; with DU-145 prostate it was 117%; in the test on MDA-MB-231 breast it was 116%; with SF-268 CNS, 110%; in the test with M14 melanoma it was 113%; with HCT-15 colon, 103%. The growth in the test with SNB-19 CNS was 118%; in the test with UACC-62 melanoma it was 117%; with SN12C renal, 107%; in the test on MOLT-4 leukemia it was 103%; with OVCAR-8 ovarian, 107%; in the test with SK-OV-3 ovarian it was 122%. Moreover, the growth in the test with NCI/ADR-RES ovarian is 103%; with T-47D breast it was 102%; with MDA-MB-435 melanoma, 106%; with SW-620 colon it was 105%; in the test on HCT-116 colon, 107%; with KM12 colon, 109%.
As to `CCN(CC)CCOc1c(C(C)C)cccc1C(C)C`, the growth in the test with 786-0 renal is 99.6%; in the test with MDA-MB-231 breast it was 109%; in the test with SF-268 CNS it was 107%; with SF-539 CNS, 116%; in the test on M14 melanoma, 99.2%; with HCT-15 colon, 98.4%. Also, the growth is 106% with SNB-19 CNS; 99.5% in the test on UACC-62 melanoma; 105% in the test on SN12C renal; 97.4% in the test on ACHN renal; 102% in the test on MOLT-4 leukemia; 100% with OVCAR-8 ovarian. Also, the growth with SK-OV-3 ovarian was 112%; with NCI/ADR-RES ovarian, 101%; with T-47D breast, 85.1%; in the test with MDA-MB-435 melanoma it was 114%; in the test with SW-620 colon, 106%; in the test on HCT-116 colon it was 95.2%. Further, in the test on KM12 colon, the growth was 99.3%.
In the case of `CC1(C)N=C(N)N=C(N)N1c1ccc(CNC(=O)Nc2ccc(S(=O)(=O)F)c(Cl)c2)c(Cl)c1`, the growth in the test with 786-0 renal was 30.8%; in the test on DU-145 prostate it was 31.7%; in the test on MDA-MB-231 breast it was 60.8%; in the test on SF-268 CNS, 26.5%; in the test on SF-539 CNS it was 24.9%; in the test with M14 melanoma it was 29.4%. Moreover, the growth is 47.5% in the test on HCT-15 colon; 56% with SNB-19 CNS; 23.9% in the test with UACC-62 melanoma; 17% in the test on SN12C renal; 52.9% with ACHN renal; 22.1% in the test with MOLT-4 leukemia. For the same compound, the growth in the test with OVCAR-8 ovarian is 25.4%; with SK-OV-3 ovarian, 42.9%; with NCI/ADR-RES ovarian, 103%; with T-47D breast it was 60.3%; in the test on MDA-MB-435 melanoma, 13.5%; in the test with SW-620 colon it was 12.5%. Also, the growth with HCT-116 colon was 10.1%; in the test on KM12 colon, 21.2%.
Consider `CC12CCC(=O)C=C1C(O)CC1C2CCC2(C)C(O)CCC12` (stereo not given), for which the growth in the test with 786-0 renal is 115%; in the test with DU-145 prostate it was 102%; in the test on MDA-MB-231 breast, 114%; with SF-268 CNS, 98%; in the test with SF-539 CNS it was 98.7%; in the test on M14 melanoma it was 105%. Besides, the growth in the test with HCT-15 colon was 106%; in the test with SNB-19 CNS, 101%; with UACC-62 melanoma, 99.5%; with SN12C renal, 105%; in the test with ACHN renal, 117%; in the test with MOLT-4 leukemia, 96.5%. For the same compound, the growth is 105% in the test with OVCAR-8 ovarian; 115% in the test on SK-OV-3 ovarian; 108% with NCI/ADR-RES ovarian; 112% in the test with T-47D breast; 112% in the test on MDA-MB-435 melanoma; 109% in the test with SW-620 colon. Further, the growth in the test on HCT-116 colon is 99%; in the test on KM12 colon it was 98.8%.
